Assay outcomes as filed in PubChem BioAssay.
USP7 block – blocks human USP7 ubiquitin-rhodamine cleavage; purified USP7, Ub-rhodamine cleavage fluorescence; hit rate 0.3% among 47,000; inhibition, % at 20 µM; AID 1645854
USP8 inh – blocks human USP8 ubiquitin-rhodamine cleavage; inhibition, % at 20 µM; hit rate 4.2% among 47,000; AID 1645853; purified USP8, Ub-rhodamine cleavage fluorescence, 30 min
UCHL1 block – human UCHL1 deubiquitinase inhibition | hit rate 0.2% among 47,000 | inhibition, % at 20 µM | purified UCHL1, Ub-rhodamine cleavage fluorescence | P09936
OTUD3 inh – human OTUD3 deubiquitinase inhibition; purified OTUD3, Ub-rhodamine fluorescence, 2 h; inhibition, % at 25 µM; hit rate 0.7% among 47,000
Target sequence (Q5T2D3 whole entry, looked up): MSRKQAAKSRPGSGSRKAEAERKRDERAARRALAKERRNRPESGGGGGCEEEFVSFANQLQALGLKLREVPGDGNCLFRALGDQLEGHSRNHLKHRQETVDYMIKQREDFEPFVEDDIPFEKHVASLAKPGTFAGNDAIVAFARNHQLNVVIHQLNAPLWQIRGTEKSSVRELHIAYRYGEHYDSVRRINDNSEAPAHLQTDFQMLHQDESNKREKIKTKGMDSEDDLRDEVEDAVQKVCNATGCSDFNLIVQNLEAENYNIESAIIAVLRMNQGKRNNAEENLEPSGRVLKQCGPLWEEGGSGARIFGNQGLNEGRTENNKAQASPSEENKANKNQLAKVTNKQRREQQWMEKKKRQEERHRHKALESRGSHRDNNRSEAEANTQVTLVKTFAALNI
USP10 block – human USP10 deubiquitinase inhibition | Q14694 | purified USP10, Ub-rhodamine fluorescence, 60 min | inhibition, % at 20 µM | hit rate 1.1% among 47,000
Starred values were filed as active, the others as inactive; . = not tested or not shown. Compounds with a hit are over-represented: about 4.9% of the library has one in this group of screens. No stated cut-off is given here; in the data, active means inhibition above about 30%; inactive means the rest.

SMILES	USP7 block	USP8 inh	UCHL1 block	OTUD3 inh	USP10 block
Cc1ccccc1C(=O)N1CCCC(c2nc(-c3ccccn3)ncc2-c2ccncc2)C1 (stereo not drawn)	7.1	-150.4	1.8	6.2	0.0
O=C(NCc1ccc(F)cc1)c1noc2c1CCc1sccc1-2	-7.7	0.9	0.0	-6.0	3.5
Cn1c(CNC(=O)Cc2ccccc2)nc2ccccc21	-2.3	-13.2	0.7	3.5	-0.7
CN(C)c1ccc(/C=N/NC(=O)c2ccc(Cl)cc2)cc1	9.6	51.0*	0.5	-7.9	13.6
O=C(C1CCOC1)N1CCC2(CC1)CN(c1cccnc1)c1ccccc12 (stereo not drawn)	5.8	-13.1	3.1	21.9	1.4
CC(C)(C)c1nn(-c2ccccc2)c2[nH]c(=O)c(CNCc3ccc4c(c3)OCO4)cc12	7.8	80.5*	2.5	1.9	-0.9
CC1=C(C(=O)OC2CCCC2)C(c2ccc(Cl)c([N+](=O)[O-])c2)CC(=O)N1 (stereo not drawn)	-46.3	-0.4	5.6	4.3	6.4
Cc1ccc(C(C(=O)NCc2ccc3c(c2)OCO3)N(C(=O)c2ccc3c(c2)OCCO3)c2cc(C)cc(C)c2)cc1 (stereo not drawn)	5.2	7.9	1.7	-7.1	-5.8
CCc1ccc(NC(=O)Cn2c(=O)n(Cc3ccccc3)c(=O)c3nn(CC)cc32)cc1	32.1*	98.2*	5.1	18.3	56.2*
O=C(Nc1cc(F)c2nc(N3CCOCC3)ccc2c1)C1CCCC1	-5.5	56.6*	-0.9	-9.0	-3.2
Cc1c(-c2nsc(NC(=O)c3ccc(Cl)cc3)n2)nnn1-c1ccccc1F	20.7	86.5*	3.1	26.8	43.3*
COc1ccc(OC)c(CNC(=O)c2ccc(-c3ncccc3NC(C)=O)cc2)c1	1.8	-33.2	1.0	14.3	0.3
Cc1cccc(S(=O)(=O)Nc2cc(-c3ccncc3)no2)c1	3.7	-31.2	3.1	4.0	2.6
Cc1cccc(NC(=O)COc2cccc3ccc(N4CCC(C(N)=O)CC4)nc23)c1	1.3	60.6*	-2.4	-7.4	10.6
O=C(Cn1nc2ccc(C(=O)NCc3ccccc3)cn2c1=O)Nc1ccc2c(c1)OCO2	1.8	0.5	1.4	2.8	12.4
COc1cc(NC(=O)Cc2cn3ccccc3n2)cc(OC)c1	-9.6	-276.7	-12.9	-19.3	-2.9
N#Cc1cnn(-c2ccccc2)c1NC(=O)COc1ccccc1	2.0	0.0	0.4	14.9	0.3
O=C1C(NS(=O)(=O)Cc2ccc(Cl)cc2)CCN1c1ccccc1 (stereo not drawn)	16.4	31.4*	9.1	8.5	5.4
C[C@@H]1OC2=C(C(=O)c3cccc(O)c3C2=O)[C@H](O)[C@@H]1O	-115.6	63.1*	32.2*	67.2*	48.7*
COc1cc2cc3c(c(O)c2c(O)c1-c1c(OC)cc2cc4c(c(O)c2c1O)C(=O)OC1CC(C)OC41)C(=O)OC1CC(C)OC31 (stereo not drawn)	10.5	58.2*	23.1	-8.4	29.5
O=C(NCc1ccc(Cl)cc1)Nc1cccc2ccccc12	4.5	95.2*	4.5	7.2	3.7
COc1cccc(N2CC(C(=O)Nc3nnc4n3CCCS4)CC2=O)c1 (stereo not drawn)	4.5	-29.9	0.1	0.0	0.5
Cc1ccc(-c2cnc(C3CC3)o2)cc1S(=O)(=O)Nc1ccc(F)c(Cl)c1	-37.3	3.9	6.0	-0.4	39.1*
COc1ccc2cc(C(=O)NCc3ccccn3)[nH]c2c1	-0.3	-23.8	-2.4	-5.0	-2.8
COc1ccc(NC(=O)Cn2cc(C(=O)c3ccc(F)cc3)c(=O)c3cc(C)ccc32)cc1OC	12.8	55.4*	8.7	-9.1	20.7
SMILES	USP7 block	USP8 inh	UCHL1 block	OTUD3 inh	USP10 block
O=C(Cn1nnc2ccccc21)Nc1nc(-c2ccc3c(c2)CCN3C(=O)c2ccccc2F)cs1	23.8	77.4*	6.0	22.8	50.2*
CN1CCN(C2CCOCC2)CC1c1ccccc1 (stereo not drawn)	-1.9	-14.7	-2.8	-1.7	-1.8
O=C(CCCCCn1c(=O)c2sccc2n(CC(=O)c2ccc(F)cc2)c1=O)NCc1ccccc1Cl	2.0	44.9*	-4.8	4.3	15.1
COc1ccc(CC(=O)Nc2nnc(C3CCCO3)s2)cc1OC (stereo not drawn)	0.0	7.3	0.1	-1.5	1.7
CC1=C(C#N)C(C(F)(F)F)(C(F)(F)F)N=C(Cc2ccccc2)N1	-4.4	1.3	0.2	-4.2	1.9
Cn1cc(CN[C@H]2[C@H](O)[C@H](O)C[C@@H]2c2ccc(C(F)(F)F)nc2)cn1	-9.0	42.5*	2.9	6.6	-2.6
COc1cccc2c1OCC(NS(=O)(=O)c1cc(C)ccc1C)C2 (stereo not drawn)	-0.6	4.9	0.8	82.1*	4.9
COc1ccc(/C=C/C(=O)Nc2cccc(S(=O)(=O)Nc3ccccc3Cl)c2)c(OC)c1	8.8	65.6*	3.4	10.1	62.1*
